Screens: PubChem, National Center for Advancing Translational Sciences (NCATS)
Compounds with a hit are over-represented: about 0.95% of the library has one in this group of screens.
RE007 growth inh = qHTS Assay for Inhibitors of the HIV-1 protein Vpr; Potency, µM (highest dose often 92.2 µM), inactives show top-dose activity change, negative = less growth, hits mostly inhibitors; AID 651644, 2012; S. pombe RE007 Vpr strain, BacTiter-Glo ATP luminescence, 24 h; 360,000 tested, 0.21% active; active = well fitted falling curve with a large enough effect; inconclusive = small, poorly fitted or top-dose-only effect; inactive = no such curve, though single readings can be large or run the other way; note: nearly all actives have a fitted effect of over 50% in size
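Fission yeast strain RE007, carrying one chromosomally integrated HIV-1 vpr copy, was seeded at OD 0.01 in PMG+AL medium with 23 nL pinned compound. After 24 h at 30 °C and 99% humidity, viability was read by BacTiter-Glo luminescence.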
LmPK inhibitor = qHTS Assay for Inhibitors of Leishmania Mexicana Pyruvate Kinase (LmPK). AID 1721, 2009. Potency, µM (titrated, usually from 57.5 µM), without a hit: top-dose activity change, negative = inhibition, actives largely listed as inhibitors. purified LmPK, Kinase-Glo ATP luminescence, 1 h. 290,000 tested, 0.37% active
Target sequence (Q27686 whole entry, looked up): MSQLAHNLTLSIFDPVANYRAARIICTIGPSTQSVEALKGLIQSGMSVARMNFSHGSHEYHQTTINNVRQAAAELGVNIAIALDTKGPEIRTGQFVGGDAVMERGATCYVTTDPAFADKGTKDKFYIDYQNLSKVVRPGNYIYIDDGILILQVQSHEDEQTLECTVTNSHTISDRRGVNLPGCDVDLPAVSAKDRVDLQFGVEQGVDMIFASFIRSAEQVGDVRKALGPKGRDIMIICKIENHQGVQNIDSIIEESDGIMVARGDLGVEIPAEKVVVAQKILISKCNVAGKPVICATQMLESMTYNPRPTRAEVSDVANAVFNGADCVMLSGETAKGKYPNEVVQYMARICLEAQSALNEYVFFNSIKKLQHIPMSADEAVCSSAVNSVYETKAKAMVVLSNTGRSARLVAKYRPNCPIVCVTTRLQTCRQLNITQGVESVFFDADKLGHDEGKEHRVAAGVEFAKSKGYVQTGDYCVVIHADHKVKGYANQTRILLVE
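Screened at intermediate enzyme activity to detect both inhibitors and activators: LmPK at 0.1 nM, with a 0.5 nM enzyme column as activation reference. PEP 0.5 mM, ADP 0.1 mM; ATP detected by luminescence after 1 h.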
TbPYK inhibitor = qHTS of Trypanosoma Brucei Inhibitors; AID 624173, 2012; Potency, µM (titrated, usually from 76.8 µM), for the others: at the top dose activity, negative = inhibition, actives largely listed as inhibitors; TbPYK enzyme, Kinase-Glo Plus ATP luminescence, 45 min; 410,000 tested, 0.12% active; pyruvate kinase (Trypanosoma brucei), Q57TT1; note: nearly all actives have a fitted effect of over 50% in size
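In this concentration-response screen, enzyme-free wells defined baseline while DMSO plates tracked drift. Each reaction combined TbPYK, substrate, compound and 130 uM ADP for 45 min at room temperature. Kinase-Glo Plus luminescence gave the signal.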
FBPA Giardia inh = qHTS Assay for Inhibitors of Fructose-1,6-bisphosphate Aldolase from Giardia Lamblia. Potency, µM (top dose mostly 59.6 µM), for the others: top-dose activity, negative = inhibition, hits mostly inhibitors. AID 2451, 2010. purified Giardia FBPA. 290,000 tested, 0.71% active; note: nearly all actives have a fitted effect of over 55% in size
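Giardia FBPA (40 nM reagent) was preincubated 10 min at RT with compound (up to 57.5 uM final), then substrate plus GAPDH/TPI/NAD/arsenate coupling system with diaphorase/resazurin was added; resorufin fluorescence (525/598 nm) was read after 20 min.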
* hit, by the source's call; [ ] = another dose, or the depositor's remark. Unless noted, calls come from the whole dose curve; as a rule, active = well fitted curve in the direction sought with a large enough effect; inconclusive = small, poorly fitted or top-dose-only effect, or another doubt; inactive = no such curve, though single readings can be large; an effect the other way counts as inactive or inconclusive. % is set by controls: 0 for no effect and ±100 for the full control effect; potency is the fitted concentration of half-maximal effect.

What do the screens show for `CCOC(=O)C1=C(C)NC(=O)CC1c1cc2c(cc1[N+](=O)[O-])OCO2` (stereo unspecified)?
RE007 growth inh: -4%; LmPK inhibitor: 3%[11.5 µM]; TbPYK inhibitor: -5%; FBPA Giardia inh: 13µM*

How did O=C(CCN1CCOCC1)c1ccc2c(c1)OCCO2 do in these assays?
RE007 growth inh: 13µM*; LmPK inhibitor: 0%; TbPYK inhibitor: 6%; FBPA Giardia inh: -17%

How did Fc1ccccc1/C=C/c1ccc2ccccc2n1 do in these assays?
RE007 growth inh: inconclusive; LmPK inhibitor: 13µM*; TbPYK inhibitor: inconclusive; FBPA Giardia inh: -7%

Results for CCCCCCC1=Cc2cc(OC)c(OC)cc2C(C(C(C)=O)C(=O)OCC)O1 (stereo unspecified) ?
FBPA Giardia inh: -10%[12.9 µM]

Results for O=C1c2ccccc2-c2nnc(-c3ccc(O)cc3)cc21 ?
RE007 growth inh: -18%; LmPK inhibitor: 8.9µM*; TbPYK inhibitor: -18%; FBPA Giardia inh: -14%

What do the screens show for `FC(F)(F)c1ccc(Cl)c(-n2c(Cc3cccs3)n[nH]c2=S)c1`?
RE007 growth inh: 17%; LmPK inhibitor: 8.9µM*; TbPYK inhibitor: inconclusive; FBPA Giardia inh: -4%

Results for Cc1ccc(S(=O)(=O)c2ccccc2)cc1S ?
LmPK inhibitor: 14µM*; FBPA Giardia inh: -4%

How did Cc1cnc(NC(=O)CN2CCN(c3ccccc3F)CC2)s1 do in these assays?
RE007 growth inh: 9%; LmPK inhibitor: -4%; TbPYK inhibitor: -13%; FBPA Giardia inh: 0%

Results for O=C(NN=C1CCCC1)c1n[nH]c2c1CCC2 ?
RE007 growth inh: 2%; LmPK inhibitor: -16%; TbPYK inhibitor: -7%; FBPA Giardia inh: 3%

How did COc1ccc(OC)c(S(=O)(=O)N(C)CC(=O)Nc2ccc3c(c2)OCO3)c1 do in these assays?
RE007 growth inh: 1%; LmPK inhibitor: 2%; TbPYK inhibitor: 9%; FBPA Giardia inh: -4%

What do the screens show for `COc1ccc(-n2sc3ccc(F)cc3c2=O)cc1`?
RE007 growth inh: 10µM*; TbPYK inhibitor: inconclusive

How did CC12CC3OS(=O)OC3CC3C4C(C(OCc5ccccc5)C31)C42 (stereo unspecified) do in these assays?
FBPA Giardia inh: -1%[12.9 µM]

How did COC1/C=C/OC2(C)Oc3c(C)c(O)c4c(O)c(c(/C=N/N5CCN(C)CC5)c(O)c4c3C2=O)NC(=O)/C(C)=C/C=C/C(C)C(O)C(C)C(O)C(C)C(OC(C)=O)C1C (stereo unspecified) do in these assays?
FBPA Giardia inh: -28%

How did O/N=C/c1cc(Br)ccc1OCc1ccccc1F do in these assays?
RE007 growth inh: 40µM*; TbPYK inhibitor: 0%

What do the screens show for `C=CCOc1c(Cl)cc(CNc2ccc(C)c(Cl)c2)cc1OC`?
LmPK inhibitor: 3%; FBPA Giardia inh: -4%

How did CCN1C(=O)[C@H]2[C@H]3[C@H](O)[C@H](O)C/C(=N/OC[C@@H](C)[C@H](OCc4ccccc4)C(C)C)[C@@H]3CC[C@@H]2C1=O do in these assays?
FBPA Giardia inh: -3%[12.9 µM]

How did O/N=C/c1ccccc1OCc1ccc(Cl)cc1 do in these assays?
RE007 growth inh: -18%; LmPK inhibitor: 1%; TbPYK inhibitor: 4%; FBPA Giardia inh: 2%

Results for C/C(=N/NC(=O)c1ccoc1C)c1ccc(NC(=O)C2CCCC2)cc1 ?
RE007 growth inh: 8%; LmPK inhibitor: -10%; TbPYK inhibitor: 1%; FBPA Giardia inh: -1%

Results for S=c1[nH]nc(-c2ccc(Cl)cc2)n1-c1cccnc1 ?
RE007 growth inh: 23%; LmPK inhibitor: 11µM*; TbPYK inhibitor: inconclusive; FBPA Giardia inh: -4%

Results for CCc1ccc(S(=O)(=O)/N=C2\C=C(Nc3cccc(C(=O)O)c3)C(=O)c3ccccc32)cc1 ?
RE007 growth inh: -11%; LmPK inhibitor: -20%; TbPYK inhibitor: -23%

How did Cc1ccc(/C=N/NC(=O)CSc2nc3ccccc3n2C)s1 do in these assays?
RE007 growth inh: 28%; LmPK inhibitor: -4%; TbPYK inhibitor: 2%; FBPA Giardia inh: 4µM*

How did CCc1nnc(NC(=O)CN2CCN(C3CCCCC3)CC2)s1 do in these assays?
RE007 growth inh: 0%; LmPK inhibitor: -1%; TbPYK inhibitor: -2%; FBPA Giardia inh: inconclusive

What do the screens show for `COc1cc(OC)c(NC(=O)N2CCc3c(sc4c3CCCC4)C2c2ccccc2)cc1Cl` (stereo unspecified)?
TbPYK inhibitor: 4%

Results for Cc1ccc(-n2nnc(-c3cccnc3)n2)cc1 ?
RE007 growth inh: -13%; TbPYK inhibitor: -1%

How did S=c1[nH]nc(-c2ccc3c(c2)OCO3)n1-c1ccccc1 do in these assays?
RE007 growth inh: 21%; LmPK inhibitor: 7.1µM*; TbPYK inhibitor: inconclusive; FBPA Giardia inh: 12%

How did CO[C@@H]1/C=C\CC(=O)N2CCC[C@@H]2C(=O)OC[C@H](C)C(=O)OC[C@H]1C do in these assays?
FBPA Giardia inh: 1%[12.9 µM]

Results for Nc1c2c(nc3ccccc13)N(C1CCCCC1)CC2 ?
RE007 growth inh: 12%; LmPK inhibitor: -8%; TbPYK inhibitor: -3%; FBPA Giardia inh: inconclusive

What do the screens show for `COCCn1c(=O)c(-c2cc(F)cc(F)c2)nc2cnc(Oc3cccc(Cl)c3)nc21`?
TbPYK inhibitor: -2%; FBPA Giardia inh: -20%

What do the screens show for `O=C(Nc1ccc2c(c1)nc1n2CCSC1)c1ccccc1`?
RE007 growth inh: -15%; LmPK inhibitor: 16µM*; TbPYK inhibitor: -18%; FBPA Giardia inh: -21%

What do the screens show for `COc1ccccc1OCc1n[nH]c(=S)n1Cc1ccccc1`?
RE007 growth inh: 14%; LmPK inhibitor: -1%; TbPYK inhibitor: 4µM*; FBPA Giardia inh: -2%

Results for CC1OC(CC(=O)O)CC2=C1C(=O)c1c(O)cccc1C2=O (stereo unspecified) ?
RE007 growth inh: 1.6µM*; TbPYK inhibitor: inconclusive

What do the screens show for `Cc1ccc(C(=O)Nc2nc(C)c(C)s2)o1`?
RE007 growth inh: -29%; LmPK inhibitor: 14µM*; TbPYK inhibitor: -24%; FBPA Giardia inh: -6%

What do the screens show for `Cc1oc2c(c1C(=O)c1ccccc1)C(=O)C(=O)c1ccccc1-2`?
RE007 growth inh: inconclusive; LmPK inhibitor: 3%; TbPYK inhibitor: -3%; FBPA Giardia inh: 1.1µM*

What do the screens show for `COc1cc(CC(C)N)c(OC)cc1C` (stereo unspecified)?
TbPYK inhibitor: -9%[157 µM]

How did O=C1c2ccccc2-c2onc3ccc(NCc4ccco4)c1c23 do in these assays?
RE007 growth inh: 28µM*; LmPK inhibitor: -26%; TbPYK inhibitor: -23%; FBPA Giardia inh: inconclusive

What do the screens show for `Cc1ccc(C(=O)Nc2ccc3c(c2)OCO3)o1`?
RE007 growth inh: inconclusive; LmPK inhibitor: 18µM*; TbPYK inhibitor: inconclusive; FBPA Giardia inh: -23%
